In PubChem BioAssay (NCI) one finds growth inhibition data, which are given here for 20 molecules.

The nature of assay [1]: NCI Yeast Anticancer Drug Screen. Data for the rad50 strain (AID 155).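 Also: 0% = growth of vehicle-only cultures of the same strain.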 The note with it: S. cerevisiae rad50 strain growth inhibition; at 50.0 µM; hits give high values. In a few lines:
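Vehicle-treated cultures provide the reference for the growth inhibition reported for compound-exposed, repair-deficient yeast.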

Assay [2] is described as follows: NCI Yeast Anticancer Drug Screen. Data for the mec2-1 strain (AID 157). The settings on record: S. cerevisiae mec2-1 strain, at 50.0 µM, hits give high values. The essentials: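 Yeast mec2-1 mutant treated with compound. Readout: growth inhibition vs vehicle controls.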
Assay [3] in a line: NCI Yeast Anticancer Drug Screen. Data for the sgs1 mgt1 strain (AID 161).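 Also: 0% = growth of cultures given vehicle only.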 The settings on record: S. cerevisiae sgs1 mgt1 strain, at 50.0 µM, hits give high values. In a few lines: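 Mutant yeast exposed to compound; growth scored against vehicle-only wells.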
The nature of assay [4]: NCI Yeast Anticancer Drug Screen. Data for the cln2 rad14 strain (AID 165).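 Also: 0% = growth equal to vehicle treated cultures.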 The settings on record: S. cerevisiae cln2 rad14 strain, at 50.0 µM, hits give high values. In a few lines:
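cln2 rad14 yeast strain; compound exposure; growth inhibition read vs vehicle controls.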

Assay [5] is described as follows: NCI Yeast Anticancer Drug Screen. Data for the bub3 strain (AID 167). The settings on record: S. cerevisiae bub3 mutant strain, at 50.0 µM, hits give high values. The essentials:
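Mutant yeast screening strain plus compound; vehicle-treated cultures serve as the 0% inhibition reference.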

A short description of assay [6]: NCI Yeast Anticancer Drug Screen. Data for the mlh1 rad18 strain (AID 175). The settings on record: S. cerevisiae mlh1 rad18 strain growth inhibition; at 50.0 µM; hits give high values. The essentials: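 Yeast w/ defined DNA-repair lesions; compound exposure; growth vs vehicle controls → % inhibition.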

About 79,000 compounds went through this panel and 15% of them were active in at least one assay; those are over-represented in the sample as a whole. A number with no mark means an inactive call. The source made the active and inactive calls. Rule as the data show it: active = growth inhibition above about 70%; inactive = the rest.

Regarding `CC(=O)Nc1ccc2c(c1)C(=O)c1ccc(S(C)(=O)=O)cc1-2`, the growth inhibition in assay [1] is 14.8%; in assay [2], -1.15%; in assay [3], -0.95%; in assay [4], 3.5%; in assay [5], -0.85%; in assay [6], -3.35%.
Consider `CCc1cc(CC)n2cnnc2n1`, for which the growth inhibition is 16.7% in assay [1]; -3.75% in assay [2]; -9% in assay [3]; -29.6% in assay [4]; 7.2% in assay [5]; -8.5% in assay [6].
On to `CC(=O)NNC(=S)N/C=C(\C#N)S(=O)(=O)c1ccc(C)cc1`, for which the growth inhibition is -44.5% in assay [1]; -26.4% in assay [2]; -35.5% in assay [3]; -61.3% in assay [4]; -25.8% in assay [5]; -37.6% in assay [6].
With `CC(C)N(C(=S)[S-])C(C)C.CC(C)N(C(=S)[S-])C(C)C.[Zn]`, the growth inhibition in assay [1] is 96.8% (active); in assay [2], 96.8% (active); in assay [3], 97.8% (active); in assay [4], 24.1%; in assay [5], 59.5%; in assay [6] it was 97% (active).
`O=S=C(c1ccccc1)N1CCc2ccccc21`: the growth inhibition in assay [1] is 22.4%; in assay [2], 3.75%; in assay [3], 12.1%; in assay [4], 7.15%; in assay [5] it was 18.4%; in assay [6] it was 22.7%.
Regarding `CN(c1ccccc1)S(=O)(=O)c1ccc(Cl)cc1`, the growth inhibition in assay [1] was 38%; in assay [2], 19.1%; in assay [3], 32.1%; in assay [4], 11.4%; in assay [5], 43.2%; in assay [6], 25.9%.
As for `CCCCOC(=O)c1ccccc1OC`, the growth inhibition in assay [1] was -16.1%; in assay [2] it was 7.2%; in assay [3], -2.3%; in assay [4], 16.9%; in assay [5] it was 12.1%; in assay [6], -6.9%.
As to `O=C(CC1(O)C(=O)Nc2ccccc21)c1ccc(O)cc1O` (stereo not given), the growth inhibition was 13.2% in assay [1]; 15.4% in assay [2]; 12.1% in assay [3]; 26.4% in assay [4]; 14.3% in assay [5]; 18.6% in assay [6].
As for `C[n+]1c2ccccc2c(Oc2c3ccccc3[n+](C)c3ccccc23)c2ccccc21`, the growth inhibition in assay [1] was 3.8%; in assay [2] it was 11.2%; in assay [3], 31.4%; in assay [4], -15.3%; in assay [5], -4.4%; in assay [6], 0.1%.
Turning to `CC(=O)Oc1ccc([N+](=O)[O-])cc1`, the growth inhibition in assay [1] is 16.9%; in assay [2], 12.7%; in assay [3] it was 27.4%; in assay [4] it was -17.7%; in assay [5], -1%; in assay [6], 34%.
`CC(O)C1OC(=O)C(O)C1O` (stereo not given): the growth inhibition was -0.75% in assay [1]; 4.95% in assay [2]; -14.8% in assay [3]; -5.9% in assay [4]; 5.95% in assay [5]; -6.05% in assay [6].
As to `O=C(Nc1ccc(F)c([N+](=O)[O-])c1)Nc1ccccc1C(F)(F)F`, the growth inhibition is 3.95% in assay [1]; 29.6% in assay [2]; 33.8% in assay [3]; -3.5% in assay [4]; 31.3% in assay [5]; 25.8% in assay [6].
On to `COc1ccc([N+](=O)[O-])cc1F`, for which the growth inhibition was 10.9% in assay [1]; -12.8% in assay [2]; 5.5% in assay [3]; -6.9% in assay [4]; 8.25% in assay [5]; 31.8% in assay [6].
With `CC1(C)S[C@@H]2[C@H](NC(=O)/C=C/c3ccccc3)C(=O)N2[C@H]1C(=O)O`, the growth inhibition in assay [1] was 15.3%; in assay [2], 9.5%; in assay [3] it was 9.2%; in assay [4], 0.6%; in assay [5], 25.6%; in assay [6], -5.5%.
Consider `CN1C(=O)N(C)C(=O)C(C)(NS(=O)(=O)c2ccc(NC(=O)CCC(=O)O)cc2)C1=O`, for which the growth inhibition is 17.6% in assay [1]; 11.6% in assay [2]; 12.2% in assay [3]; 16.1% in assay [4]; 0.95% in assay [5]; 24.3% in assay [6].
With `N#CC(C(=O)CCc1nc2ccccc2[nH]1)c1nc2ccccc2s1` (stereo not given), the growth inhibition is 6.75% in assay [1]; -3.5% in assay [2]; -9.55% in assay [3]; -17.8% in assay [4]; 4.35% in assay [5]; -0.6% in assay [6].
As to `CCCCOC(=O)N1CCCCC1`, the growth inhibition in assay [1] is -9.75%; in assay [2] it was -8.15%; in assay [3] it was -17.3%; in assay [4] it was -5.9%; in assay [5] it was -14.3%; in assay [6], -5.75%.
Consider `CC1(CC2(c3ccccc3)NC(=O)NC2=O)NC(=O)NC1=O` (stereo not given), for which the growth inhibition in assay [1] was -0.55%; in assay [2], -19.6%; in assay [3], 0.9%; in assay [4], 10.6%; in assay [5], 11.8%; in assay [6], 5.65%.
As to `CCOC(=O)C(=[N+]=[N-])C(=O)CN1C(=O)c2ccccc2C1=O`, the growth inhibition in assay [1] is -21.6%; in assay [2], -7%; in assay [3] it was -31.5%; in assay [4] it was -7.7%; in assay [5] it was 5.9%; in assay [6], -15.9%.
For the molecule `CC1OC(OC23C(=O)CC(C)(O)CC2(O)C=CC2=C3C(=O)c3ccc(C4CC(OC5CCC(OC6CC(O)C(O)C(C)O6)C(C)O5)C(O)C(C)O4)c(O)c3C2=O)CCC1O` (stereo not given), the growth inhibition in assay [1] was 1.4%; in assay [2], -7.95%; in assay [3], 5.75%; in assay [4] it was -0.5%; in assay [5] it was -0.25%; in assay [6], 18.1%.
